Results on 45 molecules are retold here after PubChem BioAssay AID652197 (Broad Institute, 2013).

Among all 340,000 compounds or so, about 500 (0.15%) were called active. Many of the other results were omitted from the sample, so actives are more common in it than they were. A number with no mark means an inactive call.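 Rule for the calls: active = mean replicate inhibition of at least 30%, or all replicates individually reaching that 30% level; inactive = mean below 30% and not every replicate reaching it.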

Endoplasmic reticulum aminopeptidase 1 (Homo sapiens), sequence (Q9NZ08 whole entry, looked up): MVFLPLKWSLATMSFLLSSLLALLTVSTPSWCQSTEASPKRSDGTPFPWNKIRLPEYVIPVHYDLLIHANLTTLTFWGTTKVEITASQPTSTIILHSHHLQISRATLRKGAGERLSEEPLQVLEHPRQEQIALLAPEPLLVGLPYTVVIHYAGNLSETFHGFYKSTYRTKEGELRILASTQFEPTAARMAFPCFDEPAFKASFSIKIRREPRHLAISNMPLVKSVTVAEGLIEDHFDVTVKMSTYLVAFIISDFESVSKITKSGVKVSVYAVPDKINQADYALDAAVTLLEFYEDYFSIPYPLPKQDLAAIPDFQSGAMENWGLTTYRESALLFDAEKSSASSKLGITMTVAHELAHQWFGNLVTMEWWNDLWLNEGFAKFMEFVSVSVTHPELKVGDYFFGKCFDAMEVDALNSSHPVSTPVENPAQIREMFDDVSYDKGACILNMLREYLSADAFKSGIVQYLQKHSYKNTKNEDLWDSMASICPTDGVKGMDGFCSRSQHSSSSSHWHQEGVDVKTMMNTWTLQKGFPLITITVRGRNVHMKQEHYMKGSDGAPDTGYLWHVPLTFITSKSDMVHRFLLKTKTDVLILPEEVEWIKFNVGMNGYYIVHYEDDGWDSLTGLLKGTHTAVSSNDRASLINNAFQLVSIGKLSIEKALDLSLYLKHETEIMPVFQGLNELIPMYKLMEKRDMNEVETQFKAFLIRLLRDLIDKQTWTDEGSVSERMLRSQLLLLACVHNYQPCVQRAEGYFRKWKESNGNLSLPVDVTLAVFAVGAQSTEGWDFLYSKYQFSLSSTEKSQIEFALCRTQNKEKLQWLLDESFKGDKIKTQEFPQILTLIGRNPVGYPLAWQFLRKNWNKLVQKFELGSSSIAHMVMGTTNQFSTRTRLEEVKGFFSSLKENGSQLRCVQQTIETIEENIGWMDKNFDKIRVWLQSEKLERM

This assay concerns the target Endoplasmic reticulum aminopeptidase 1 (Homo sapiens) (UniProt Q9NZ08). Description: human ERAP1 aminopeptidase inhibitors, primary screen, biochemical, single point, plate reader (AID 652197).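 Note: 0% = neutral control wells and 100% = L-leucinethiol positive control wells.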 The note with it: recombinant ERAP1, Leu-AMC fluorescence, 60 min; at 10.7 µM; active compounds read high.
The term inhibition denotes the drop in the measured response relative to a control, in per cent. Turning to `O=C(Nc1cccc(Cl)c1)N[C@@H]1CC[C@@H](CCNC(=O)C2CCOCC2)O[C@@H]1CO`, the inhibition is -1.57%.

Take `O=C(NCC1CC1)[C@@H]1[C@@H](CO)[C@@H]2Cn3c(ccc(C4=CCCC4)c3=O)[C@H]1N2CCC(F)(F)F`: the inhibition is 6.29%.

As for `Cc1ccccc1NC(=O)Cc1nc(COC(=O)CNC(=O)c2ccc(Cl)cc2Cl)cs1`, the inhibition was -1.49%.

In the case of `C[C@H]([C@@H](O)[C@@H](O)[C@@H](C)C(C)(C)C)[C@H]1CC[C@H]2C3CC[C@H]4C[C@H](OS(=O)(=O)O)[C@@H](OS(=O)(=O)O)C[C@]4(C)[C@H]3CC[C@]12C` (stereo not given in full), the inhibition was 51.7% (active).

On to `Cc1noc(C)c1NC(=O)Nc1ccc2c(c1)C(=O)N([C@H](C)CO)C[C@H](C)[C@@H](CN(C)S(C)(=O)=O)OCCCC[C@H](C)O2`, for which the inhibition was -4.94%.

Regarding `C[C@H](CO)N1C[C@H](C)[C@H](CN(C)C(=O)c2ccccc2)OCCCC[C@H](C)Oc2ccc(N(C)C)cc2C1=O`, the inhibition was 1.85%.

For `CO[C@@H]1CN(C)C(=O)c2ccc(NC(=O)Nc3c(C)noc3C)cc2OC[C@@H](C)N(C(=O)Nc2cccc(Cl)c2)C[C@H]1C`, the inhibition is -0.693%.

With `CN(C)Cc1cn(CC[C@H]2CC[C@@H](NS(=O)(=O)c3ccccc3)[C@H](CO)O2)nn1`, the inhibition was -0.48%.

`COc1ccc(CCn2c(=N)c(C(=O)NCC3CCCO3)cc3c(=O)n4cccc(C)c4nc32)cc1OC` (stereo not given): the inhibition is 1.75%.

Consider `COc1ccc(CCNC(=O)COC(=O)c2cnc(Cl)c(Cl)c2)cc1`, for which the inhibition was -0.478%.

Consider `CCCN1C[C@H](C)[C@@H](OC)CN(C)C(=O)c2ccc(NC(=O)C3CCOCC3)cc2OC[C@@H]1C`, for which the inhibition was -1.27%.

On to `O=C(CCN1CCCCC1)NCC[C@@H]1CC[C@H](NS(=O)(=O)c2cccc(Cl)c2)[C@H](CO)O1`, for which the inhibition was -1.39%.

As to `C[C@H]1CN([C@@H](C)CO)C(=O)Cc2cc(NC(=O)c3ccncc3)ccc2O[C@@H]1CN(C)C(=O)Nc1ccccc1`, the inhibition was 1.04%.

For the molecule `O=C(OCC(=O)c1c[nH]c2ccccc12)c1cccc(O)c1`, the inhibition is -0.958%.

For the molecule `CCC(CC)NC(=O)/C=C/c1cccc([N+](=O)[O-])c1`, the inhibition was 4.03%.

As to `Cc1noc(C)c1S(=O)(=O)N(C)C[C@H]1Oc2c(NC(=O)c3cnccn3)cccc2C(=O)N([C@H](C)CO)C[C@H]1C`, the inhibition is 5.55%.

As for `CO[C@@H](CN(C)S(=O)(=O)c1ccccc1)[C@H](C)CN(Cc1ccccc1Cl)[C@H](C)CO`, the inhibition was -0.894%.

In the case of `O=C(C[C@H]1C=C[C@H](NC(=O)Nc2cc(F)ccc2F)[C@@H](CO)O1)NCc1ccccn1`, the inhibition is -1.22%.

For the molecule `CCCc1cn(CC[C@@H]2CC[C@H](NS(=O)(=O)c3ccccc3Cl)[C@H](CO)O2)nn1`, the inhibition is 4.02%.

As to `CN1CCCc2nc(-c3ccccc3)ccc21`, the inhibition was 0.84%.

With `C#Cc1ccc([C@H]2C=C(C(=O)O)O[C@@H](OCC)[C@@H]2CCCO)cc1`, the inhibition is -6.5%.

`COc1ccc2c3c([nH]c2c1)[C@@H](CO)N(S(C)(=O)=O)CC31CN(CC2CC2)C1`: the inhibition was -2.67%.

`COc1cccc2c1C(=O)c1c(O)c3c(c(O)c1C2=O)CC(O)(C(C)=NNC(=O)c1ccc(Cl)c(Cl)c1)CC3OC1CC(N)C(O)C(C)O1` (stereo not given): the inhibition was 42% (active).

Consider `O=C(NC1=CC(=O)c2ccccc2C1=O)c1ccccc1`, for which the inhibition was 2.97%.

In the case of `Cc1nnc(Sc2nc3c(c(=O)[nH]c(=O)n3C)n2Cc2ccccc2)s1`, the inhibition is -0.766%.

In the case of `CO[C@@H]1CN(C)C(=O)c2cc(NC(=O)C3CCOCC3)ccc2OC[C@H](C)N(Cc2cccnc2)C[C@H]1C`, the inhibition was 0.791%.

With `CN(c1ccccc1)S(=O)(=O)c1cc(C(=O)OCC(=O)N2CCN(C(=O)c3ccco3)CC2)ccc1Cl`, the inhibition was 60.1% (active).

Take `COc1ccc(NC(=O)N2CC(=O)N3[C@H](CO)[C@@H](c4ccc(C#CCC5CCCC5)cc4)[C@H]3C2)cc1`: the inhibition was -1.79%.

Turning to `NCC[C@H]1CC[C@H](NC(=O)C2CC2)[C@@H](CO)O1`, the inhibition was 2.22%.

In the case of `O=C(Cc1ccccc1)N1CC[C@@H]2[C@H](CO)Nc3ccc(-c4ccccc4)cc3[C@@H]21`, the inhibition is 4.96%.

Take `O=C(C[C@H]1CC[C@H]2[C@@H](COC[C@@H](O)CN2Cc2nccs2)O1)NCc1ccccc1Cl`: the inhibition is 0.949%.

In the case of `O=C(NCC[C@@H]1CC[C@@H](NS(=O)(=O)c2ccc(Cl)cc2)[C@@H](CO)O1)c1ccccc1F`, the inhibition was -2.75%.

Turning to `O=C(C[C@@H]1CC[C@@H]2[C@H](COC[C@H](O)CN2C(=O)c2ccncc2)O1)NCc1cc(F)cc(F)c1`, the inhibition was -4.11%.

Take `COc1cccc(NC(=O)N[C@H]2C=C[C@H](CC(=O)NCc3ccccn3)O[C@@H]2CO)c1`: the inhibition was 6.83%.

As to `Cc1ccc(S(=O)(=O)CCC(=O)OCC(=O)NCCc2ccc(S(N)(=O)=O)cc2)cc1`, the inhibition was -0.437%.

For the molecule `C/C(Cc1ccccc1)=N\NC(=O)CNC(=O)c1cccc(Br)c1`, the inhibition was 7.75%.

`C[C@H]1CN([C@@H](C)CO)C(=O)c2cc(NC(=O)Cn3cnnn3)ccc2O[C@H]1CN(C)S(C)(=O)=O`: the inhibition is -0.7%.

With `O=C(C[C@H]1CC[C@H]2[C@@H](COC[C@H](O)CN2S(=O)(=O)c2cccc(F)c2)O1)NC1CCC1`, the inhibition is -1.89%.

For `CCC(=O)N[C@H]1CC[C@@H](CC(=O)NCC2CC2)O[C@@H]1CO`, the inhibition was -1.77%.

Regarding `O=C(O)CSc1ccc(S(=O)(=O)N2CCCC2)cn1`, the inhibition is 0.672%.

For the molecule `COc1ccc(NC(=O)N2CC(=O)N3[C@H](CO)[C@@H](c4ccc(-c5ccc(C)cc5)cc4)[C@H]3C2)cc1`, the inhibition was 1.13%.

On to `CCCc1nc(-c2cc3cc(C)ccc3[nH]c2=O)no1`, for which the inhibition is 55.1% (active).

`O=C(c1ccc(F)cc1)N1CC(=O)N2[C@@H](CO)[C@@H](c3ccc(C#Cc4ccc(F)cc4)cc3)[C@@H]2C1`: the inhibition is -1.04%.

For the molecule `COc1ccc(CCOC(=O)CNC(=O)c2ccc(Cl)cc2Cl)cc1`, the inhibition was 37.4% (active).

For `O=C(C[C@@H]1C=C[C@H](NC(=O)C2CCC2)[C@@H](CO)O1)NCC1CC1`, the inhibition was 0.604%.
